These results are taken from PubChem BioAssay AID720536 (National Center for Advancing Translational Sciences (NCATS), 2013).

In all, about 1,600 compounds went through this assay and about 650 (41%) were called active. Not shown: some 39% with an inconclusive outcome. Calls follow the shape of the dose curve; as a rule, active = well fitted inhibition curve with a large enough effect; inconclusive = small, poorly fitted or top-dose-only effect; inactive = no such curve, though single readings can be large or run the other way. The set was probably picked from earlier hits. The full list was thinned out, with actives kept by preference.
Potency is read from the fitted curve at half-maximal effect.

This assay in a line: qHTS for Inhibitors of TGF-b: CCL64 Cells Orthogonal Assay for Cherry Picks. Also: nearly all actives have a fitted effect of over 65% in size. The note with it: CCL64 CAGA-GFP reporter, TGF-b stimulated, GFP fluorescence, 18 h; series mostly up to 46.1 µM; activity, negative = inhibition: at the top concentration. The text has this: TGF-b is a main component in the TGF-b signaling pathway which plays diverse roles in cellular and development pathways. TGF-b is the mediated by the transcription factors Smads. Although the Smad-dependent pathway is the primary canonical TGF-b signaling node, TGF-b1 can also activate alternative signaling pathways, including those involving MAPK (ERK, JNK and p38). This interaction may mediate or enhance Smad-dependent responses, or can exert Smad-independent effects. The complexity of this signaling cascade allows the TGF-b superfamily to perform unique, overlapping or redundant functions. We believe that targeting the TGF-beta pathway at the Smad-transcription factor level may eliminate the consequences of disrupting the entire pathway and offer specificity without affecting other signaling pathways. Smad3 is the primary transducer of TGF-b's signals and Smad3 regulates many functions attributed to TGF-b signaling. We hypothesize that Smad3 inhibitors will selectively eliminate Smad3-specific TGF-beta signals without undesired off-target effects. We aim to identify Smad3-small molecule antagonists using a quantitative high throughput screening (qHTS) approach. A high-throughput assay was developed to screen the NIH Molecular Libraries Small Molecule Repository (MLSMR). This is a cell based assay, where TGF-b is tagged with GFP. This orthogonal assay was run using CCL64 cells (as opposed to HepG2); activity was desired in this assay as this indicated the hits identified from the screen are not a cell-based artifact. MH087449NIH Chemical Genomics Center [NCGC] NIH Molecular Libraries Probe Centers Network [MLPCN] MLPCN Grant: MH087449 Assay Submitter (PI): Sushil Rane, National Institute of Diabetes and Kidney Diseases
Suspensions of trypsinized CCL64 CAGA-GFP cells were dispensed into white, tissue culture-treated, solid 1536-well plates at 5uL/well (1000 cells/well final concentration) in DMEM medium supplemented with 1% FBS. Plates were incubated at 37 degrees C for 2 hours, after which 23 nL of compounds or DMSO were delivered to each well using a pin tool. One uL of recombinant TGF-beta in DMEM (1% FBS) was then dispensed (500 pg/mL final concentration), and plates were incubated at 37 degrees C for 18 hours. The plates were measured on an Acumen eX3 Explorer plate reader for GFP fluorescence (ex488/em500-530). GFP values were calculated by determining the mean GFP fluorescence of individual cells, and compiling these values for each well to determine a total well GFP signal. The %Activity was determined from the corrected fluorescence values. A titration of the known TGF-B inhibitor SB431542 was included to monitor plate performance, while unstimulated […] (-TGF-B) control wells were used to normalize %Activity of identified inhibitors; unstimulated wells corresponded to 100%Activity (full inhibition), while stimulated cell controls (+DMSO) were used to normalize 0%Activity (no inhibition). Concentration-response curves were fitted to the signals arising from the resulting fluorescence. The concentration-effect curves were then classified based on curve quality (r2), response magnitude and degree of measured activity, and compounds were subsequently categorized based on their curve class.
On the technique in general: In qHTS, concentration-response curves come from the screen itself.
As for `CCC(C)(O)C(=O)OC1C(=O)OC2CC3C(C)=CC(=O)C(O)C3(C)C3C4(O)OCC23C1C(C)C4O` (stereo not given), the Potency was 0.231 µM (active).

In the case of `O=c1c2ccccc2nc(/C=C/c2ccc(F)cc2)n1-c1ccccc1O`, the Potency was 18.4 µM (active).

As for `COC(=O)C1=C(c2cc3ccccc3o2)C[C@@H]2CC[C@H]1N2C(=O)NC1CCCCC1`, the Potency was 14.6 µM (active).

On to `CC[C@H]1CN2CCc3cc(OC)c(OC)cc3[C@@H]2C[C@@H]1C[C@H]1NCCc2cc(OC)c(OC)cc21`, for which the Potency is 0.116 µM (active).

Take `O=Cc1cn(Cc2ccc(F)cc2Cl)c2ccccc12`: the “activity, negative = inhibition” value is 1.08% (inactive).
